From PubChem BioAssay AID1259313 (Sanford-Burnham Center for Chemical Genomics, 2017)
About 8,500 (2.5%) of roughly 340,000 compounds were called active. Many of the other results were omitted from the sample, so actives are more common in it than they were. A number with no mark means an inactive call.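 Rule for the calls: active = melting temperature shift of at least 10% of the positive control shift, at one fixed dose; inactive = the rest.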

These molecules were tested on Glutamate receptor ionotropic, NMDA 3A (GRIN3A) ligand-binding domain (assay: NR3A LBD thermal stabilization by compounds – biophysical, differential scanning fluorimetry, uHTS, primary screen (AID 1259313)). Details: at 25 µM, stronger effect = higher value, 0% = protein alone, 100% = glycine-bound protein.

| Structure (SMILES) | Tm shift relative to glycine control |
| --- | --- |
| O=C(O)CSc1ccc(S(=O)(=O)N2CCCC2)cn1 | 0.42% |
| CC/C(=N/Nc1ccccc1)c1cnnc(SC)n1 | 1.52% |
| COc1ccc(N2C(=O)C3C(C2=O)C(C(=O)c2ccccc2)N2CCCC32)cc1 (centres undefined) | -1.47% |
| COCCNC(=O)c1onc(CSc2cccc(C)c2)c1C(=O)O | 18.5% (active) |
| Cc1cc(C)c2c(-n3cccc3)c(NC(=O)OCc3ccccc3)sc2n1 | 0.08% |
| COC(=O)Nc1sc2nc(C)cc(C)c2c1-n1cccc1 | -4.15% |
| COc1ccc(CN2CN(C(C)C)CSC2=S)cc1 | 1.51% |
| O=C(O)C1C2CC2CN1C(=O)c1ccc(Cl)cc1Cl (centres undefined) | -0.76% |
| O=C(CN1CCOCC1)Nc1c(Cl)cc(Cl)cc1Cl | -2.33% |
| COc1cccc(C=CC(=O)C=CC=Cc2ccccc2)c1 | -1.98% |
| CCOc1cc2[nH]c(=S)n(Cc3ccc(C(=O)N4CCN(C)CC4)cc3)c(=O)c2cc1OCC | -2.77% |
| Cc1ccc(NC(=O)COC(=O)CN2CCCCCC2=O)c(C)c1 | -0.17% |
| O=C(NCCc1c[nH]c2ccccc12)c1cc2ccccc2oc1=O | -6.92% |
| CCOC(=O)c1ccc(-n2c(CCC(=O)O)ccc2-c2ccccc2)cc1 | 0.18% |
| Cc1ccc(NC(=O)c2cccs2)cc1S(=O)(=O)N(C)C | -5.63% |
| CCOC(=O)c1sc(=NC(=O)c2ccc(Br)cc2)n(C)c1C | -1.61% |
| Cc1ccc(Cl)c(OCC(=O)NN2CCN(C)CC2)c1 | -1.17% |
| O=S(=O)(NCCCc1ccccc1)c1ccc(Br)cc1 | -5.32% |
| N#CCC(=O)NC1CCC(CC2CCC(NC(=O)CC#N)CC2)CC1 (centres undefined) | 0.51% |
| Cc1ccc(-c2cc(C(=O)N/N=C/C=C/c3ccccc3)n[nH]2)o1 | 19.9% (active) |

| Structure (SMILES) | Tm shift relative to glycine control |
| --- | --- |
| NC(=O)C1CC(=O)N(c2ccc(OCC(=O)NCc3ccccc3)cc2)C1 (centres undefined) | -0.09% |
| COc1ccc(CCNS(=O)(=O)c2cc3c(cc2C)NC(=O)CO3)cc1OC | 2.97% |
| Cn1cc(Cl)c(C(=O)NNC(=S)Nc2cccc(Cl)c2)n1 | -11.3% |
| COc1ccc(/C(C)=N\NC(=O)c2ccc(-c3ccccc3)cc2)c(F)c1 | 19.6% (active) |
| CCOc1ccc(NC(=O)c2ccc(NC(=O)COC(=O)c3ccc(NC(=O)CC#N)cc3)cc2)cc1 | 9.12% |
| CC(=NNC(=O)c1ccc2nc[nH]c2c1)c1ccc(Br)cc1 | -13% |
| Cc1cc(Cl)nc(NC(=O)Nc2cccc(Cl)c2)n1 | -1.44% |
| O=C(COc1ccc([N+](=O)[O-])cc1)Nc1cccc(C(=O)Nc2ccccc2C(=O)O)c1 | 10.6% (active) |
| c1ccc2cc3c(NCCN4CCOCC4)ccnc3cc2c1 | -8.16% |
| C#CCOCCOCCOCCNc1nc(N2CCN(C(=O)[C@H](CCC(=O)O)n3cc(CN)nn3)CC2)nc(N2CCN(C(=O)[C@H](CCC(=O)O)n3cc(CN)nn3)CC2)n1 | 1.02% |
| COCCCNC(=O)CNC(=O)c1nn(-c2ccc(OC)cc2)c(=O)c2ccccc12 | -1.01% |
| CCC(=O)N1CCN=C1SCc1ccc(F)cc1 | 1.29% |
| O=C(NNc1c2ccccc2nc2ccccc12)c1cc2ccccc2cc1O | 30.2% (active) |
| Cc1cccc(NC(=O)Nc2cccc(Oc3c(F)c(F)c(F)c(F)c3F)c2)c1 | 29.1% (active) |
| CSCCC(NC(=O)c1ccc(Cl)cc1Cl)C(=O)NNC(=O)c1csc(N2CCOCC2)n1 (centres undefined) | -1.92% |
| S=C1NC(c2ccccc2)=NCN1c1ccc(Br)cc1 | -1.51% |
| Cc1cc(C)cc(NC(=O)c2cccc(NC(=O)C3C4CC5OC(=O)C3C5C4)c2)c1 (centres undefined) | 3.21% |
| CC(C)(C)C(=O)Nc1ccc(-c2cn3cccnc3n2)cc1 | -0.98% |
| CC12CCC(C(=O)N(c3cccc(Cl)c3)C1=O)C2(C)C (centres undefined) | 18.6% (active) |
| COc1ccccc1NC(=O)CN1CCN(S(=O)(=O)c2ccc(Br)cc2)CC1 | 24.1% (active) |

| Structure (SMILES) | Tm shift relative to glycine control |
| --- | --- |
| Cc1ccc(CNC(=O)CCS(=O)(=O)c2ccc3c(c2)CC(C)N3C(=O)C2CC2)o1 (centres undefined) | -0.09% |
| COc1ccccc1-c1nnc2n1N=C(c1ccc(OC(F)F)c(OCC3CC3)c1)CS2 | 20.6% (active) |
| CCOC(=O)c1c(-c2ccccc2)oc2ccc(OCC(=O)NN)cc12 | 0.51% |
| O=C(Nn1c(SCc2ccc([N+](=O)[O-])cc2)nc2ccccc2c1=O)c1ccc(F)cc1 | 14.8% (active) |
| COC(C(=O)Nc1ccc(C(C)=O)cc1)c1ccccc1 (centres undefined) | -4.28% |
| CSc1nc2ccc(NC(=O)c3c(F)cccc3F)cc2s1 | 3.67% |
| COCc1nnc(NC(=O)c2ccc3c(c2)OCO3)s1 | -0.5% |
| OCC1(Cc2ccccc2C(F)(F)F)CCN(Cc2ccncc2)CC1 | -1.43% |
| Cc1ccc2c(=O)cc(C(=O)NCCc3ccc(S(N)(=O)=O)cc3)oc2c1C | 10.6% (active) |
| COc1cc2ccccc2cc1C(=O)Nc1ccncc1 | -12.5% |
| O=C(CCNS(=O)(=O)c1ccccc1)NCCSc1ccc(Br)cc1 | -2.33% |
| O=C(Nc1sc2c(c1C(=O)O)CCC2)c1ccccc1F | 1.58% |
| Cc1cc(C)c(OCC(=O)N(Cc2cccs2)C2CCS(=O)(=O)C2)c(C)c1 (centres undefined) | -2.05% |
| CCOc1ccc(NC(=O)CN(C)C(=O)COc2cccc(CC)c2)cc1OCC | 3.14% |
| Nc1nc(C23CC4CC(CC(C4)C2)C3)cs1 | -1.42% |
| Cc1cc(N2C(=O)c3ccc(C(=O)NCc4ccccc4)cc3C2=O)no1 | -0.54% |
| COc1ccc(-c2ccc3c(c2)C2CC3CCN2CCC#N)cc1 (centres undefined) | 0.87% |
| CC(C)(C)NC(=O)c1cc(NC(=O)c2ccco2)cc(NC(=O)c2ccco2)c1 | 1.37% |
| Cc1ccc(-c2nnc(CN3CCN(C)CC3)o2)cc1 | 0.59% |
